Assay results taken from PubChem BioAssay AID624330 (Southern Research Specialized Biocontainment Screening …, 2012).
In all, about 340,000 compounds went through this assay and about 2,100 (0.62%) were called active.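 Rule for the calls: active = first-screen hits whose inhibition reached a set limit at any dose in the follow-up dose series; inconclusive = inhibition above the set first-screen limit but never retested; inactive = the rest.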 Not all results are given here. Entries with a potency or affinity are not part of this list.

The molecules below were run against Rac GTPase-activating protein 1 (Homo sapiens) (UniProt Q9H0H5) (assay: MgcRacGAP GTPase-activating activity inhibitors, confirmation, biochemical, ADP Hunter fluorescence, primary and confirmatory (AID 624330;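 note: fluorescence reports GDP produced by GAP-driven GTP hydrolysis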)). Settings: MgcRacGAP-stimulated Rac1 GTP hydrolysis, at 30 µM, hits give high values, GST-tagged Rac1 F28L mutant substrate.
Chain of Rac GTPase-activating protein 1 (Homo sapiens) (Q9H0H5 whole entry, looked up): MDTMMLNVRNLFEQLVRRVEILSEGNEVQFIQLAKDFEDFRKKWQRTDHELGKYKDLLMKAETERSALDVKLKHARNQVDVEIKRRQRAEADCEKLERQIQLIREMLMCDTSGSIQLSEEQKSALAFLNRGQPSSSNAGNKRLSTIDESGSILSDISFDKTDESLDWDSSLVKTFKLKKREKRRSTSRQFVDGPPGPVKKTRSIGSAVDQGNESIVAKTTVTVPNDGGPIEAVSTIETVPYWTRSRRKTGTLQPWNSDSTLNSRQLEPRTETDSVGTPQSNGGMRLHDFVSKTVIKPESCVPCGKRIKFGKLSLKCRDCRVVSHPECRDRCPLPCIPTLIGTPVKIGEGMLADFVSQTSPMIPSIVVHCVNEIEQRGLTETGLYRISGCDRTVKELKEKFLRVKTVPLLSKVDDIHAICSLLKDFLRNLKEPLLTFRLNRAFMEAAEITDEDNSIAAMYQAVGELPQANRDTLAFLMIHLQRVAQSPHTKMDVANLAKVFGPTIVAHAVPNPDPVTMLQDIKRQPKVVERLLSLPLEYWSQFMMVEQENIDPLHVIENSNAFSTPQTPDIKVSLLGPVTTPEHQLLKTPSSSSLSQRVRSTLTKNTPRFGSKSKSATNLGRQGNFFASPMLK

inhibition, inactive:
COC(=O)Nc1nnc(-c2ccc(OC)cc2)s1 16%
COc1ccc(C(=O)NNC(=O)COc2ccc(Cl)cc2C)cc1S(=O)(=O)N1CCOCC1 6.89%
O=C(NCCN1CCOCC1)C(Sc1ccccc1)c1ccccc1 (stereo not drawn) 15.2%
NCCSc1c(-c2ccc(Cl)cc2)[nH]c2ccccc12 8.34%
O=C(COC(=O)c1c(F)cccc1Cl)NC(=O)Nc1ccc2c(c1)OCCO2 0.21%
CC(=O)NC12CC3CC(C1)CC(C(=O)N1CCN(S(=O)(=O)c4ccccc4[N+](=O)[O-])CC1)(C3)C2 9.33%
COCCNC(=O)c1cc(-c2ccccc2)nn1Cc1cc(C)no1 2.94%
Cc1c(-c2ccccc2)c(=O)oc2cc(O)ccc12 7.91%
O=c1oc2cc(O)ccc2c2ccccc12 17.2%
COc1ccc(F)cc1S(=O)(=O)NCC1CCCO1 (stereo not drawn) 1.18%
O=C(CSc1nc(-c2ccco2)cc(C(F)(F)F)n1)Nc1ccc2c(c1)OCO2 4.87%
Cc1ccc(CNc2nc(C)nc3sc4c(c23)CCC4)cc1 5.5%
Cc1nc(Nc2cccc(O)c2)c2c3c(sc2n1)CCC3 10.2%
O=C(c1cccc(S(=O)(=O)N2CCCCCC2)c1)N1CCN(c2ccccc2F)CC1 2.31%
COc1ccc(NC2CCCN(C(=O)CSc3ccccn3)C2)cc1OC (stereo not drawn) 30.4%
O=C1CCCN1CCC(=O)N1CCCC(Nc2ccc(F)cc2)C1 (stereo not drawn) 7.82%
CC(C)c1ccc(NC2CCCN(C(=O)CCCn3cncn3)C2)cc1 (stereo not drawn) 6.88%
COc1ccccc1OCC(=O)N1CCCC(Nc2ccc(C)c(C)c2)C1 (stereo not drawn) 14.2%
COc1ccccc1OCC(=O)N1CCCC(Nc2ccc(F)c(F)c2)C1 (stereo not drawn) 7.15%
O=C(CSc1ccccc1)N1CCCC(Nc2ccccc2)C1 (stereo not drawn) 8.49%
O=C1CCCN1CCC(=O)N1CCCC(Nc2ccc(F)c(F)c2)C1 (stereo not drawn) 7.57%
O=C(CCCn1cncn1)N1CCCC(Nc2ccc(F)cc2)C1 (stereo not drawn) 5.12%
C[C@@H]1CN([C@@H](C)CO)C(=O)c2cc(Br)cnc2O[C@@H]1CN(C)C(=O)Nc1ccc(F)cc1 9.67%
C[C@H](NC(N)=O)C(=O)OCC(=O)Nc1ccc(OC(F)F)cc1 5.01%
COc1ccc(C2C(C(=O)NCc3ccco3)CCC(=O)N2c2ccc(OC)cc2)cc1 (stereo not drawn) -1.81%
O=C(CN1CCCC1)Nc1cccc(Cl)c1 6.77%
CN(CCOc1ccc(Cl)cc1)C(=O)c1cccc(S(=O)(=O)N2CCN(c3ccc(F)cc3)CC2)c1 2.42%
COc1ccc(/C=N/n2c(SC)nnc2-c2ccccc2)cc1C 12.1%
COc1ccc(/C=N/n2c(-c3ccc(C)cc3)n[nH]c2=S)cc1OC 8.75%
COc1cccc(/C=N/n2c(-c3n[nH]c4c3CCC4)n[nH]c2=S)c1OC 10.4%
COc1cccc(/C=N/n2c(C3CCCCC3)n[nH]c2=S)c1O 17.5%
COc1ccc(/C=N/n2c(C)nnc2C)c(OC)c1OC 8.6%
COc1ccc(/C=N/n2c(SC)nnc2-c2ccccc2)c(OC)c1OC 10.5%
COc1ccc(/C=C/C(=O)OC2CCCCC2CN(C)C)cc1 (stereo not drawn) 1.25%
CCN1CNC(=S)N(c2cccc(C)c2C)C1 7.09%
O=C(O)C1(S(=O)(=O)c2ccc(Cl)cc2)CCC1 6.58%
Cc1cccc(N2N=C(C(=O)Nc3nc(C)cs3)CCC2=O)c1 10.5%
O=C(Nc1cccnc1)c1ccccc1F 6.52%
O=C1Nc2ccccc2/C1=N\N1CCOCC1 3.01%
O=C1Nc2ccccc2C1=NN1CCCCCC1 -3.27%
CCN(Cc1ccccc1)S(=O)(=O)c1ccc(S(=O)(=O)N2CCN(CCC#N)CC2)cc1 -2.32%
Cc1ccc(NC(=O)CN(C)C(=O)CCSc2ccc(F)cc2)cc1 5.93%
COc1cccc(CN(C)C(=O)c2ccc(C)c(S(=O)(=O)N3CCCCC3)c2)c1 3.14%
COCCN(C(=O)CNC(=O)c1cccs1)C(C(=O)NC1CCCC1)c1cccs1 (stereo not drawn) 8.07%
COc1ccc(NC(=S)NCCSc2ccc(Cl)cc2)c(OC)c1 -1.73%
c1ccc(Nc2ccc3c4c(cccc24)CC3)cc1 16.2%
CC(=O)Nc1ccc2c3c(cccc13)CC2 3.29%
O=[N+]([O-])c1ccccc1N=Nc1ccc(O)cc1 9.07%
COCc1[nH][nH]c(=O)c1C=Nc1ccccc1 9.38%
O=C(OCc1ccccc1Cl)c1cccnc1Cl -1.97%
CCCCn1c(N)c(N(CCOC)C(=O)C(C)N2C(=O)c3ccccc3C2=O)c(=O)[nH]c1=O (stereo not drawn) 0.26%
CC(OC(=O)c1ccc(Cl)c([N+](=O)[O-])c1)C(=O)N1CCN(Cc2ccccc2)CC1 (stereo not drawn) 3.69%
CCOc1ccccc1C(=O)NCC(=O)N(C)Cc1ccccc1C 6.49%
COc1ccccc1N(C)S(=O)(=O)c1ccc(C(=O)Nc2cccc(Br)c2)cc1 4.53%
CCc1ccc(-n2c(=O)c3ccccc3n3c(=S)[nH]nc23)cc1 12.2%
COc1cccc(-n2c(=O)c3ccccc3n3c(=S)[nH]nc23)c1 13.7%
CCOC(=O)c1oc2ccccc2c1NC(=O)C(C)(C)C 4.02%
O=C(c1ccccc1)c1ccc(N2CCOCC2)c(F)c1 9.91%
Cc1cccc(C(=O)N2CCC(N3CCC(C(=O)N4CCOCC4)CC3)CC2)c1 7.61%
CCC1Sc2ccccc2N(CC(=O)NC2CC2)C1=O (stereo not drawn) -0.26%
O=C(O)c1cccc(N2C(=O)C=CC2=O)c1 9.07%
Cc1cc(C)cc(N2C(=O)C=CC2=O)c1 1.25%
COc1cccc(C(=O)NCC(c2ccco2)N2CCc3ccccc3C2)c1 (stereo not drawn) 7.73%
Cc1ccccc1N1C(S)=C(C#N)C(=O)NC1c1cccs1 (stereo not drawn) 39%
N#CC1=C(S)N(c2ccccc2)C(c2cccs2)NC1=O (stereo not drawn) 53%
Cc1cccc(N2C(S)=C(C#N)C(=O)NC2c2ccco2)c1 (stereo not drawn) 48.2%
N#CC1=C(S)N(c2ccc(F)cc2)C(c2cccs2)NC1=O (stereo not drawn) 38.9%
COC(=O)c1nnc(-c2ccccc2)nc1OC 4.64%
CCN(CC(=O)Nc1ccccc1C(F)(F)F)C(=O)c1cc(-c2cccs2)nn1-c1ccccc1 1.06%
CCC(=O)OCc1cc(=O)oc2ccc3ccccc3c12 9.78%
O=C(c1cncc(Br)c1)N1CCN(S(=O)(=O)c2ccc3ccccc3c2)CC1 2.91%
Nc1nccnc1C(=O)OCC(=O)NC1CCCc2ccccc21 (stereo not drawn) 2.06%
CCN1CCN(c2sc(S(=O)(=O)CC)nc2S(=O)(=O)c2ccc(Cl)cc2)CC1 13.7%
Cc1ccc(C2=N/C(=C\c3cccs3)C(=O)N2Nc2ccccc2)cc1 4.5%
COc1ccc(OCC(O)Cn2ccnc2C)cc1 (stereo not drawn) -5.32%
Cc1nccn1CCOc1ccc(Cl)cc1 19.6%
O=C(Nc1nc2ccccc2[nH]1)c1cccs1 5.07%
C/C(=N\Nc1nc2ccccc2[nH]1)c1ccc2c(c1)OCO2 29.4%
C/C(=N\Nc1nc2ccccc2[nH]1)c1ccccn1 16.1%
C/C(=N\Nc1nc2ccccc2[nH]1)c1ccc([N+](=O)[O-])cc1 9.3%
C/C(=N\Nc1nc2ccccc2[nH]1)c1ccc2c(c1)OCCO2 14.6%
C/C(=N\Nc1nc2ccccc2s1)c1cccs1 15.9%
COc1ccc(CN2C(=O)c3cccnc3C2=O)cc1S(=O)(=O)N1CCCCC1 5.59%
CCN1CCN(c2ccc(NC(=O)c3ccccc3F)cc2Cl)CC1 10.3%
O=C(CSc1nc(=O)n2ccccc2n1)N1CCC(Cc2ccccc2)CC1 2.37%
CC(C)Nc1nc(NC2CCCC2)nc(N2CCOCC2)n1 -6.17%
Cc1cccc(NS(=O)(=O)c2cccc(C(=O)N3CCCCCCC3)c2)c1 7.59%
CCOC(=O)C1=C(C)NC(C)=C(C(=O)OCC)C1C(=O)O -2.63%
Oc1ccc(/C=C/c2ccnc3ccccc23)cc1 20.5%
O=c1[nH]c2ccccc2nc1/C=C/c1ccc(F)cc1 2.77%
CN(C)c1ccc(/C=C/c2ccc3ccccc3n2)cc1 10.9%
C(=C\c1ccc2ccccc2n1)/c1ccccc1 -0.19%
O=C(Nc1cccc(S(=O)(=O)NC2=NCCCCC2)c1)c1cc(-c2ccc(Cl)cc2)nc2ccccc12 9.39%
Cc1ccc(-c2nnc(SCC(=O)Nc3nc4c(s3)CCCC4)n2C)cc1 10.7%
Cc1cccc(NC(=O)CCC(=O)N/N=C/c2cc([N+](=O)[O-])ccc2O)c1 5.13%
COc1ccc(O)c(/C=N/NC(=O)CCC(=O)Nc2cccc(C)c2)c1 6.29%
COc1ccc(O)c(/C=N/NC(=O)CCC(=O)Nc2ccc(C)cc2)c1 5.47%
Cc1ccc(NC(=O)CCC(=O)N/N=C/c2ccccc2O)cc1 -6.53%
